# Activity calls are given as the source filed them. Unless noted, how the calls were made is not given here.
# What was measured:
# [1] = compound effects on lung adenocarcinoma cell viability – A549, calcein-AM fluorescence, 48 h, basal, profiling panel (AID 1162); details: higher = more signal; further: test concentration not given here
# [2] = compound effects on differentiated 3T3-L1 adipocyte viability – cell-based, 3T3-L1 adipocytes, calcein-AM fluorescence, 48 h, basal, profiling panel (AID 1163); details: 3T3-L1 adipocytes viability, higher = more signal; further: test concentration not given here
# [3] = compound effects on hepatocellular carcinoma cell viability – HepG2, calcein-AM fluorescence, 48 h, basal, profiling panel (AID 1164); details: higher = more signal; further: test concentration not given here
# [4] = compound effects on multiple myeloma cell viability – MM1S, calcein-AM fluorescence, 48 h, basal, profiling panel (AID 1165); details: higher = more signal;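 further: viability of MM1S multiple myeloma cells under basal unstimulated conditions; test concentration not given here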
# [5] = calcein-AM signal in unstimulated myeloma cells – cell-based, calcein-AM fluorescence, 48 h, PK04 Diversity Set, profiling panel (AID 1166); details: RPMI8226 myeloma viability, higher = more signal;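 further: cells grown under basal conditions without added stimulus; test concentration not given here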
# [6] = JC-1 mitochondrial signal, unstimulated HepG2 cells – cell-based, JC-1 fluorescence, 24 h, 100 nL compound, profiling panel (AID 1167); details: HepG2 mitochondrial potential, higher = more signal; further: test concentration not given here
# [7] = JC-1 mitochondrial signal, unstimulated adipocytes – cell-based, JC-1 fluorescence, 3T3-L1 adipocytes, 24 h, 100 nL compound, profiling panel (AID 1168); details: JC-1 mitochondrial fluorescence, higher = more signal, called active from +8 up or from −8 down; further: test concentration not given here
# [8] = JC-1 mitochondrial signal, unstimulated myeloma cells – cell-based, JC-1 fluorescence, RPMI8226, 24 h, 100 nL compound, profiling panel (AID 1169); details: JC-1 mitochondrial potential fluorescence, higher = more signal; further: test concentration not given here
# [9] = JC-1 mitochondrial signal, unstimulated MM1S myeloma – cell-based, JC-1 fluorescence, 24 h, 100 nL compound, profiling panel (AID 1170); details: MM1S mitochondrial potential, higher = more signal; further: test concentration not given here
# [10] = resazurin metabolic signal in A549 cells – cell-based, resazurin fluorescence, 24 h, PK04 Diversity Set, profiling panel (AID 1171); details: A549 viability, higher = more signal, called active from +8 up or from −8 down; further: test concentration not given here
# [11] = resazurin metabolic signal in HepG2 cells – cell-based, resazurin fluorescence, 24 h, PK04 Diversity Set, profiling panel (AID 1172); details: HepG2 viability, higher = more signal; further: test concentration not given here
# [12] = budding yeast growth changes without added modifier – OD600, strain BY4716, 24 h, basal condition, primary screen (AID 1173); details: S. cerevisiae BY4716 growth, OD600, 24 h; higher = more signal, called active from +8 up or from −8 down
# [13] = viability profiling in MM1S myeloma cells – cell-based, resazurin fluorescence, basal, 24 h, PK04 Diversity Set, profiling panel (AID 1174); details: higher = more signal, called active from +8 up or from −8 down; further: test concentration not given here
# [14] = target: Dihydroorotate dehydrogenase (quinone), mitochondrial (Plasmodium falciparum (isolate 3D7)) (UniProt Q08210); experiment: inhibition of P. falciparum DHODH – biochemical, C-terminal His tag, absorbance 600 nm, primary screen (AID 1175); details: PfDHODH enzyme, DCIP absorbance 600 nm; higher = more signal, called active from +8 up or from −8 down;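 further: recombinant parasite enzyme with a five histidine tag at its C terminus; test concentration not given here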
# Dihydroorotate dehydrogenase (quinone), mitochondrial (Plasmodium falciparum (isolate 3D7)), sequence (Q08210 whole entry, looked up): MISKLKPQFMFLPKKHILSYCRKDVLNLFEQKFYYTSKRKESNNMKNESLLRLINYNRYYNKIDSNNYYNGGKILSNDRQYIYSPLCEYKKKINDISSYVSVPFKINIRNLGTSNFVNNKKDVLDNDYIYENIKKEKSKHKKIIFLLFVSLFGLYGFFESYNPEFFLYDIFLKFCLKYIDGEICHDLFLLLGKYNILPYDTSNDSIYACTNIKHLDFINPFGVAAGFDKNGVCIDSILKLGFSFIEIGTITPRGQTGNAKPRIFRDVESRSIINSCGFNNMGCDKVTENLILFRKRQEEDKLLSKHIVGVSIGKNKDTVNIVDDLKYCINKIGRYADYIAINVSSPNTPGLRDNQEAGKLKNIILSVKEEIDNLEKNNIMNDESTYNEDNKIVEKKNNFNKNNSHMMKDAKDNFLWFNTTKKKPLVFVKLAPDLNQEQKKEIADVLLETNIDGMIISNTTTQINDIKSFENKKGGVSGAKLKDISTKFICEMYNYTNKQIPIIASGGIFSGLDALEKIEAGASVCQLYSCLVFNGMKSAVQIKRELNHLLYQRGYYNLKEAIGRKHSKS
# [15] = inhibition of PAO1 biofilm formation – strain PAO1, LB-PBS medium, absorbance 600 nm, primary screen (AID 1176); further: test concentration not given here; details: P. aeruginosa PAO1 growth/biofilm, A600, 12 h; higher = more signal
# [16] = growth modulation of vineyard yeast isolate – strain RM11-1a, OD600, basal, 24 h, primary screen (AID 1177);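 further: cultures grown under basal conditions with no added stressor; test concentration not given here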; details: S. cerevisiae RM11-1a growth, OD600, 24 h; higher = more signal, called active from +8 up or from −8 down
# [17] = growth of efflux-deficient E. coli DRC39 – strain DRC39, OD650, 24 h, E. coli filamentation inducers, primary screen (AID 1178);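 further: growth measured as culture turbidity by optical density at 650 nm; test concentration not given here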; details: E. coli DRC39 acrAB, higher = more signal, called active from +8 up or from −8 down
# [18] = growth of efflux-deficient E. coli DRC39 – strain DRC39, OD650, 48 h, E. coli filamentation inducers, primary screen (AID 1179);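 further: screen aims at cell division blockers that make cells filament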; details: E. coli DRC39 delta-acrAB growth, higher = more signal, called active from +8 up or from −8 down
# [19] = viability profiling in RPMI8226 myeloma cells – cell-based, resazurin fluorescence, basal, 24 h, PK04 Diversity Set, profiling panel (AID 1180); details: higher = more signal;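 further: RPMI8826 multiple myeloma cell line at 5000 cells per well; test concentration not given here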
# [20] = target: E3 ubiquitin-protein ligase XIAP (Homo sapiens) (UniProt P98170); experiment: small molecules binding XIAP protein – biophysical, small-molecule microarray, fluorescence 635 nm, primary screen (AID 1181); details: higher = more signal;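 further: score merges 667 nm emission and signal to noise over triplicate slides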
# E3 ubiquitin-protein ligase XIAP (Homo sapiens), sequence (P98170 whole entry, looked up): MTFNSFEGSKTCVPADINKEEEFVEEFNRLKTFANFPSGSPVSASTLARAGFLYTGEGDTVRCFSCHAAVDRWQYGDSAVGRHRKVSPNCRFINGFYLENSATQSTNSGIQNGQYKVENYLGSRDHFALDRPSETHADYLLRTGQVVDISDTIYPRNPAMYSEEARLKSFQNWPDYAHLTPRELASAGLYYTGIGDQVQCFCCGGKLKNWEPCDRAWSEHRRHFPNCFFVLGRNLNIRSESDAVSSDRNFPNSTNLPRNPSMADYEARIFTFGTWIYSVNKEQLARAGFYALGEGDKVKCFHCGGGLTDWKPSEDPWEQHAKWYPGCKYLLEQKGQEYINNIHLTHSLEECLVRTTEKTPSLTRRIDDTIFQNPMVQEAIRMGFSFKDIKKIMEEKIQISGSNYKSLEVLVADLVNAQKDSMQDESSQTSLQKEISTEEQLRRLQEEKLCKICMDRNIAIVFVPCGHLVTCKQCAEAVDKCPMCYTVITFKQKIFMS
SMILES,z-score [1],z-score [2],z-score [3],z-score [4],z-score [5],z-score [6],z-score [7],z-score [8],z-score [9],z-score [10],z-score [11],z-score [12],z-score [13],composite z-score [14],z-score [15],z-score [16],z-score [17],z-score [18],z-score [19],composite z-score [20]
Cc1ccc(S[C@]2(C(=O)NC3CC3)CC(=O)N(Cc3ccccc3)[C@@H]2c2ccc(CO)cc2)cc1,1.29,-0.119,-0.12,-0.0947,0.181,-0.439,-0.199 (inactive),1.07,-0.452,0.846 (inactive),-0.177,-1.71 (inactive),0.262 (inactive),-0.867 (inactive),0.196 (inactive),-0.5 (inactive),0.354 (inactive),-0.255 (inactive),0.35,0.0424
COc1ccc([Si](C)(C)[C@@H]2[C@@H](CC(=O)N(CCO)Cc3ccccc3)O[C@]3(C(=O)N(C)c4ccccc43)[C@H]2C)cc1,-0.664,0.349,-1.58,-2.68,-3.74,-0.494,-1.44 (inactive),-1.12,-0.319,-1.78 (inactive),-1.36,-0.599 (inactive),-1.64 (inactive),-0.688 (inactive),0.708 (inactive),0.975 (inactive),-0.284 (inactive),-0.896 (inactive),-1.49,-0.0853
COc1ccc([Si](C)(C)[C@H]2[C@H](CCn3cc(CCO)nn3)O[C@@]3(C(=O)N(Cc4ccc(N5CCOC5=O)cc4)c4ccccc43)[C@@H]2C)cc1,0.252,0.469,0.161,-3.07,-2.73,0.484,0.854 (inactive),-0.911,-1.33,-1.75 (inactive),-0.909,0.93 (inactive),-2.57 (inactive),0.604 (inactive),0.802 (inactive),1.22 (inactive),0.864 (inactive),0.562 (inactive),-2.01,0.339
COCCOC(=O)N1C(=O)[C@@]2(c3cc(C#CCNC(N)=O)ccc31)[C@H](c1ccccc1OCCO)N1[C@H](c3ccccc3)[C@H](c3ccccc3)OC(=O)[C@H]1[C@@H]2C(N)=O,-0.0052,-0.131,-0.617,-0.456,0.0352,-1.83,0.369 (inactive),-0.115,-1.08,0.0565 (inactive),-0.554,1.91 (inactive),-0.279 (inactive),1.39 (inactive),0.971 (inactive),2.64 (inactive),-0.144 (inactive),-0.375 (inactive),0.138,-0.0525
COCCOC(=O)N1C(=O)[C@@]2(c3cc(C#CCCO)ccc31)[C@H](c1ccc(O)cc1)N1[C@H](c3ccccc3)[C@H](c3ccccc3)OC(=O)[C@H]1[C@@H]2C(N)=O,0.111,-0.0323,1.97,0.189,-0.934,-0.958,-1.44 (inactive),0.057,-0.915,-0.322 (inactive),-0.231,0.0254 (inactive),-0.644 (inactive),-0.294 (inactive),0.911 (inactive),0.565 (inactive),0.145 (inactive),0.138 (inactive),-1.08,-0.0272
CCOC(=O)C[C@H]1[C@H](OC(=O)Cc2ccc3c(c2)OCO3)[C@@H](NC(=O)c2ccc(-c3ccccc3)cc2)c2cc(OCCCO)ccc2N1C(=O)c1ccccc1,1.8,0.127,1.66,-0.262,0.0317,3.09,-0.288 (inactive),0.965,-0.0178,0.328 (inactive),0.0575,0.188 (inactive),0.106 (inactive),-0.0887 (inactive),0.608 (inactive),0.412 (inactive),1.02 (inactive),1.16 (inactive),-0.264,-0.17
[N-]=[N+]=NCc1ccccc1[C@H]1OC(c2ccc(OCCCO)cc2)=N[C@@]1(CCS(=O)(=O)c1ccccc1)C(=O)N1CCOCC1,1.91,0.831,1.01,-0.921,0.695,-1.05,0.455 (inactive),-0.507,-0.877,0.388 (inactive),-0.0894,0.798 (inactive),-0.306 (inactive),0.274 (inactive),0.631 (inactive),0.686 (inactive),0.186 (inactive),-0.109 (inactive),-0.8,-0.309
CS(=O)(=O)CCOC(=O)C1=CC(c2ccc(CO)cc2)=CC(C2CC2)N(Cc2cc3c(cc2Br)OCO3)C=C1C(=O)OCCS(C)(=O)=O (stereo not given),-0.261,-0.14,1.04,-2.68,-2.41,2.99,0.253 (inactive),-0.787,-1.8,-1.14 (inactive),-0.311,-4.92 (inactive),-2.7 (inactive),-0.735 (inactive),0.613 (inactive),0.478 (inactive),0.537 (inactive),-0.75 (inactive),-2.19,0.14
[N-]=[N+]=NCc1ccccc1C[C@]1(C(=O)O)N=C(c2ccc(OCCCO)cc2)O[C@H]1c1ccccc1,-0.755,-0.4,-0.509,-1.19,-0.388,-1.62,0.336 (inactive),-0.179,0.181,0.0055 (inactive),0.922,-2.17 (inactive),0.111 (inactive),0.732 (inactive),0.755 (inactive),-0.923 (inactive),-0.168 (inactive),-0.429 (inactive),0.525,-0.0482
